Experiment [1] is described as follows: qHTS assay for small molecule agonists of the antioxidant response element (ARE) signaling pathway (AID 651741; active = well fitted activation curve with a large enough effect in the signal ratio; the % refers to the signal ratio; note: potency is the fitted concentration of half-maximal effect; for activation: % of control where 0% means no effect). The procedure, abridged: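 Stably integrated ARE-beta-lactamase reporter HepG2 cells; 16 h compound incubation, 37 C; LiveBLAzer FRET substrate 2 h at room temperature; fluorescence intensity.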
Experiment [2] can be described thus: qHTS assay for small molecule activators of the p53 signaling pathway (AID 651743; active = well fitted activation curve with a large enough effect in the signal ratio, not every such curve was filed as active; the % refers to the signal ratio; note: % of control where 0% means no effect). Particulars: HCT-116 p53RE-bla, beta-lactamase FRET ratio, 16 h; activation: stronger effect = higher value. In short, it runs like this: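 Following 16 hours of compound exposure at 37 C, HCT-116 cells bearing the p53RE-bla reporter were loaded with LiveBLAzer B/G FRET substrate for 2 hours at room temperature and fluorescence intensity was recorded.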
Background: qHTS replaces the single test concentration by a dilution series.

Experiment [3] is described as follows: qHTS assay for small molecule activators of the nuclear factor-kappa B (NF-kB) signaling pathway (AID 651749; active = well fitted activation curve with a large enough effect in the signal ratio; the % refers to the signal ratio; note: % of control where 0% means no effect). Particulars: NF-kB-bla ME-180 cells, beta-lactamase FRET ratio, 16 h; stronger effect = higher value. The procedure, abridged: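 In this qHTS format, compounds acting as activators increase NF-kB-driven beta-lactamase in ME-180 cells, measured as disrupted FRET after 16 hr exposure at 37C and 5% CO2.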

Experiment [4] can be described thus: qHTS assay for environmental chemicals that activate the Aryl hydrocarbon Receptor (AhR) signaling pathway (AID 651777). Note: % of control where 0% means no effect; nearly all actives have a fitted effect of over 15% in size. Particulars: 1A2-DRE human hepatoma cells, luciferase, 24 h; stronger effect = higher value. The procedure, abridged:
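Measured luciferase activity, read 30 min after One-Glo addition at room temperature, from human hepatoma cells bearing a dioxin response element–CYP1A2 promoter reporter and exposed to compound for 24 hr at 37 C.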

Experiment [5] addresses Peroxisome proliferator-activated receptor alpha (Homo sapiens) (UniProt Q07869). In words: qHTS assay for small molecule agonists of the peroxisome proliferator-activated receptor alpha (PPARalpha) signaling pathway (AID 651778). Note: % of control where 0% means no effect. Particulars: PathHunter PPARalpha complementation, chemiluminescence, 6 h; stronger effect = higher value. In short, it runs like this:
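Enzyme-fragment complementation assay in which ligand-bound PPARalpha translocates and forms an active enzyme that generates chemiluminescence. Cells were plated overnight, exposed to compound for 6 hr at 37 C, and then given detection reagent for 60 min at room temperature.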

Experiment [6] in a line: Cytotoxicity counterscreen for NFkB agonists and antagonists (AID 624476;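 note: cells exposed to compound for 48 hours; % is set by controls: 0 for no effect and ±100 for the full control effect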). (The purpose of a counterscreen is to sort out artefacts and off-target activity.)
The nature of experiment [7]: qHTS Assay for Identification of Small Molecule Agonists for NFkB Signaling Pathway. (AID 624478).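 Note: compounds tested together with TNF alpha at its EC50 of 10 pM; 0% is about no effect.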 The procedure, abridged:
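Activators were sought in reporter cells stimulated at the TNF alpha EC50 (10 pM final). Compound and cytokine were co-incubated 5 hours at 37 C before beta-lactamase substrate detection by dual-emission fluorescence.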

Experiment [8] is described as follows: qHTS Assay for Identification of Small Molecule Antagonists for NFkB Signaling Pathway. (AID 624479; calls by dose curve;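 note: pathway stimulated with TNF alpha; % is set by controls: 0 for no effect and ±100 for the full control effect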).
A short description of experiment [9]: Cell Proliferation Assay against the TMD8 Cell Line (AID 651645).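 Note: cells exposed to compound for 48 h before reading.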 Particulars: TMD8 DLBCL cell line proliferation/viability; at 46.1 µM (top of the series). The procedure, abridged: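 500 TMD8 cells/well, RPMI + Glutamax, no phenol red, 5% FBS; cpd added immediately; 48 h, 37C, 5% CO2; CellTiter-Glo, luminescence. Controls: DMSO = 100%, bortezomib 9.2 uM final = 0%.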

Experiment [10] in a line: Cell Proliferation Assay against the HBL1 Cell Line (AID 651646).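 Note: cells exposed to compound for 48 h before reading.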 Particulars: HBL1 DLBCL cells; at 46.1 µM (top of the series). In short, it runs like this:
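HBL1, 500 cells/well, RPMI no phenol red + 5% FBS; cpd pinned, 48 h 37C/5% CO2; CellTiter-Glo, 15 min RT, luminescence. % activity: DMSO = 100%, bortezomib 9.2 uM final = 0%.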

Experiment [11] can be described thus: Cell Proliferation Assay against the TMD8 Cell Line (Caspase readout at 16 hrs) (AID 651712). In short, it runs like this: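 Caspase-Glo luminescence after 16 h compound exposure of TMD8 cells, 37 °C, 5% CO2. Medium: RPMI without phenol red, 5% FBS. Normalisation: DMSO = 0%, bortezomib 9.2 uM final = 100%.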
Experiment [12] in a line: Cell Proliferation Assay against the TMD8 Cell Line (Caspase readout at 8 hrs) (AID 651713).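 Note: 0% = DMSO and 100% = 9.2 µM bortezomib caspase signal.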 The procedure, abridged: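 Caspase 3/7 activation in ABC DLBCL TMD8 cells is measured by luminescence after an 8 h compound exposure at 37C. Relative light units are scaled between DMSO (0%) and 9.2 uM final bortezomib (100%).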
For experiment [13], the target named is Tumor necrosis factor (Homo sapiens) (UniProt P01375). In words: qHTS assay to identify small molecules that stimulate Tumor Necrosis Factor-alpha (TNF-alpha) secretion (AID 651757; active = well fitted curve in the direction sought with a large enough effect in the signal ratio; the % refers to the signal ratio; note: 0% is about no effect). In short, it runs like this: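 Human monocytic THP-1 cells are plated, treated with compound and held at 37 C for 17 hrs. Labeled anti-TNF-alpha antibody mixture is then added; after 3 hr at room temperature, TR-FRET signal reports secreted TNF-alpha.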

The target of experiment [14] is Nuclear receptor ROR-gamma (Homo sapiens) (UniProt P51449). In words: qHTS assay for small molecule antagonists of the retinoid-related orphan receptor gamma (ROR-gamma) signaling pathway (AID 651802).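 Note: CHO cells with doxycycline-induced ROR-gamma expression; % is set by controls: 0 for no effect and ±100 for the full control effect; nearly all actives have a fitted effect of over 60% in size.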 The procedure, abridged:
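Steps: cells dispensed; compound or DMSO transferred by pin tool; doxycycline added to induce the ROR response element-driven luciferase; plates held 16hr at 37C; ONE-Glo added and luminescence measured.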

Experiment [15] concerns the target Tyrosine-protein kinase Yes (Homo sapiens) (UniProt P07947). In words: qHTS for small molecule inhibitors of Yes1 kinase: Primary Screen (AID 686947).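 Note: plate controls were DMSO with enzyme for no effect and no-enzyme DMSO wells for full effect; nearly all actives have a fitted effect of over 60% in size.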 The procedure, abridged:
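ADP-Glo luminescence reports ADP formed by 4 nM Yes1 phosphorylating poly(E4Y) (0.3 mg/mL) with 0.1 mM ATP for 60 min at room temperature, following 20 min compound preincubation; normalised between DMSO wells with and without enzyme.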

Experiment [16] in a line: qHTS for small molecule inhibitors of Yes1 kinase: Counter Assay (AID 686950).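 Note: no kinase present so only ADP-Glo detection of a fixed ADP amount is tested; luminescence from ADP-Glo reporting ADP in a fixed ATP and ADP mixture; 0% = DMSO wells with ATP plus ADP and -100% = ATP-only wells without ADP.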 In short, it runs like this: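 No kinase present; 0.08 mM ATP + 0.02 mM ADP in 50 mM Tris pH 7.5, 10 mM MgCl2, 150 mM NaCl, 1 mM DTT; 20 min compound preincubation, 60 min RT, ADP-Glo luminescence, normalized to ATP/ADP (max) and ATP-only (min).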
Experiment [17] in a line: qHTS assay for small molecule disruptors of the mitochondrial membrane potential - 1 hr assay (AID 651754; calls by dose curve; note: % is set by controls: 0 for no effect and ±100 for the full control effect; nearly all actives have a fitted effect of over 35% in size). The procedure, abridged:
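Loss of mitochondrial potential shifts the cationic dye from red mitochondrial aggregates to green cytoplasmic monomers. Cells (HepG2) are treated with compound for 1 hr before a 30 min dye incubation at 37C.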

A short description of experiment [18]: qHTS assay for small molecule disruptors of the mitochondrial membrane potential - 5 hr assay (AID 651755; calls by dose curve; note: % is set by controls: 0 for no effect and ±100 for the full control effect; nearly all actives have a fitted effect of over 40% in size). The procedure, abridged: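 Read-out: ratiometric Mito-MPS fluorescence, green monomer (ex 490/em 535) vs red mitochondrial aggregate (ex 540/em 590). HepG2 cells treated 5 hr at 37C before 30 min dye loading.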
A short description of experiment [19]: qHTS assay to identify small molecules that stimulate interleukin-8 (IL-8) secretion (AID 651758; active = well fitted activation curve with a large enough effect in the signal ratio; the % refers to the signal ratio; note: 0% is about no effect). In short, it runs like this: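 Compounds are added to THP-1 cells (2000 per well) and left 16 hrs at 37 C. A labeled anti-IL-8 antibody pair is then added, and IL-8 secretion is measured by time-resolved FRET after 1-3 hrs at room temperature.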

“And” between values parts separate entries of the source, which are not always exact repeats. Equal entries are not always repeated. Inconclusive results are not listed. The source made the active and inactive calls. Unless noted, calls come from the whole dose curve; as a rule, active = well fitted curve in the direction sought with a large enough effect; inconclusive = small, poorly fitted or top-dose-only effect, or another doubt; inactive = no such curve, though single readings can be large; an effect the other way counts as inactive or inconclusive.

Sequence of Nuclear receptor ROR-gamma (Homo sapiens) (P51449 whole entry, looked up): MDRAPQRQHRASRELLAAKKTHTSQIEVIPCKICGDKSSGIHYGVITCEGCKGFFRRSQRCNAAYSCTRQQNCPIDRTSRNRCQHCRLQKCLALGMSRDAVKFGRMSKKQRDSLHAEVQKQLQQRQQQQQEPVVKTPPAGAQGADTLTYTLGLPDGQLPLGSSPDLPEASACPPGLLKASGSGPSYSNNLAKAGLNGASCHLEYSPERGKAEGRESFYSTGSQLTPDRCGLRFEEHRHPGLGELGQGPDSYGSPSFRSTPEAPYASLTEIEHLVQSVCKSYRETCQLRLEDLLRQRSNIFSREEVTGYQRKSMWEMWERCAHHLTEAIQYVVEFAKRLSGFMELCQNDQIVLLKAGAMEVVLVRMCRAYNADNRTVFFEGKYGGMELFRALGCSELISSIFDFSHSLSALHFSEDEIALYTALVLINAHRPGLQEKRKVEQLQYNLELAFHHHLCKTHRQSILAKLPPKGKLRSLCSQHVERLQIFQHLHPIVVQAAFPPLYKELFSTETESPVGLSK
Sequence of Peroxisome proliferator-activated receptor alpha (Homo sapiens) (Q07869 whole entry, looked up, the tested form may be a part): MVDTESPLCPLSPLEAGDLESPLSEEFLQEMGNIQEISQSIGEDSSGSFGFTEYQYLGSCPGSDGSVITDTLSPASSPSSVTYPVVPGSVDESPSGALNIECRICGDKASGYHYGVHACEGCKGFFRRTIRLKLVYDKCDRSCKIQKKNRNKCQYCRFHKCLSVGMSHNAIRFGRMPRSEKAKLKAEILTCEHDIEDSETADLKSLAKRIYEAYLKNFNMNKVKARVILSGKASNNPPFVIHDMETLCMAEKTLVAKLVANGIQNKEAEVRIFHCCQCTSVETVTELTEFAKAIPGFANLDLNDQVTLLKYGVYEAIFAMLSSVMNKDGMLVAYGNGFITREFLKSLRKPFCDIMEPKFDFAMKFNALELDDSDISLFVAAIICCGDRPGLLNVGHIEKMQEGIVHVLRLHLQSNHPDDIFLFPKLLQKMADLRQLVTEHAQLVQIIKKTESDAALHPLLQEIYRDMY
Sequence of Tumor necrosis factor (Homo sapiens) (P01375 whole entry, looked up): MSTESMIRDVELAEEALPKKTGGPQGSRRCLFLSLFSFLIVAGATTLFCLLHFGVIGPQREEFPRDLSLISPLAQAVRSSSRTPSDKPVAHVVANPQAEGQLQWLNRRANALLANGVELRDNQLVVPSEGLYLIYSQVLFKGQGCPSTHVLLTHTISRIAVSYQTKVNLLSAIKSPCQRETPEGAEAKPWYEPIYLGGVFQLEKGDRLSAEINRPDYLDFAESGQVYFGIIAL
Sequence of Tyrosine-protein kinase Yes (Homo sapiens) (P07947 whole entry, looked up): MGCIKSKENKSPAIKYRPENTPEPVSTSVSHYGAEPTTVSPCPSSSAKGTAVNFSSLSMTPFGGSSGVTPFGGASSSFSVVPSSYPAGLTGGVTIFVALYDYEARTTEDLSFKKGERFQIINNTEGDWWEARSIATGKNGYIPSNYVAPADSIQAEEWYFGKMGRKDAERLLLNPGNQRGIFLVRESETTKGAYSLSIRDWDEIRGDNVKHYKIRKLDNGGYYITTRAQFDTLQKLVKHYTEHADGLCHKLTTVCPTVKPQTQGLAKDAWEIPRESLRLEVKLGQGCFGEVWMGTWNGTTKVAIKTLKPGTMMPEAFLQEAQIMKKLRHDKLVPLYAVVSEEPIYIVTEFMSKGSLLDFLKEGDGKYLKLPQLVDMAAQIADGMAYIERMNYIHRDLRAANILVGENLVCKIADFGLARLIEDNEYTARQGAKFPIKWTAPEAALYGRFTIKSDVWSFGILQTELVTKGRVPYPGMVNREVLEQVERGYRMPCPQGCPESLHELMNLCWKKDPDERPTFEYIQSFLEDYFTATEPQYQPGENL

With `CCCCCCCCCCCCCCCC(=O)OC(C)C`, in experiment [1], the Potency is 54.5 µM (active).

For `CC(=O)N1CCN(c2ccc(OC[C@H]3CO[C@](Cn4ccnc4)(c4ccc(Cl)cc4Cl)O3)cc2)CC1`, the Potency in [1] was 30.6 µM (active).

Turning to `Nc1nc(N)nc(NC2CC2)n1`, the Potency result in experiment [1] is “inactive”. The values for the activation in experiment [2], in experiment [3] and in [4] were -0.84% (inactive), -2.39% (inactive) and 0.42% (inactive), respectively. The max response in experiment [5] is -0.264% (inactive).

On to `O=P1(N(CCCl)CCCl)NCCCO1` (stereo not given), for which the call in [6], in experiment [7], in experiment [8], in experiment [11], in experiment [12] and in experiment [13] was inactive. The outcome in [15] and in [16] was inactive. In [9], the viability (% of control) came to 114%. Moreover, the viability, percent of control in experiment [10] came out at 108%. The Potency entry in experiment [1] and in experiment [14] was “inactive” throughout. Also, the activation is -1.12% (inactive) and -2.77% (inactive) in [2]; -0.934% (inactive) and -1.34% (inactive) in experiment [3]; 0.318% (inactive) and -1.16% (inactive) in [4]. In experiment [5], the max response was 7.32% (inactive) and -1.68% (inactive).

As to `Oc1ccc(Cl)cc1`, the values for the activation in [2], in experiment [3] and in experiment [4] were -2.59% (inactive), -0.964% (inactive) and 0.502% (inactive), respectively. The molecule was called inactive in experiment [13]. Besides, in [5], the max response is 0.582% (inactive). In addition, the Potency entry in [14] was “inactive”.

On to `CCOC(=O)CC(SP(=S)(OC)OC)C(=O)OCC` (stereo not given), for which the Potency in [1] was 48.6 µM (active). The activation in [2] is -1.29% (inactive) and 0.916% (inactive) and -0.523% (inactive); in experiment [3], -3.4% (inactive) and -2.42% (inactive); in [4] it was 1.62% (inactive) and 10.4% (inactive) and -0.452% (inactive). The Potency result in [17] and in [18] was “inactive” throughout. The outcome in experiment [13] was inactive. The max response in experiment [5] is -2.48% (inactive) and 0.447% (inactive) and -3.85% (inactive).

As for `COP(=S)(OC)SCN1C(=O)c2ccccc2C1=O`, the activation in experiment [2] is 6.79% (inactive); in experiment [3], -2.37% (inactive); in experiment [4] it was -1.4% (inactive). Also, the max response in [5] was -0.635% (inactive).

As for `COC(=O)C(c1ccccc1)C1CCCCN1` (stereo not given), the activation in experiment [2] is -1.5% (inactive) and -3.75% (inactive); in [3] it was 0.137% (inactive) and 0.745% (inactive); in experiment [4], 0.112% (inactive) and -0.732% (inactive). For the same molecule, the Potency entry in experiment [17], in [18] and in experiment [14] was “inactive” each time. Also, the molecule was classed as inactive in [13] and in experiment [19]. Further, the max response in experiment [5] was -1.82% (inactive) and 0.192% (inactive).

Take `Nc1ccccc1`: the Potency entry in [1] and in experiment [14] was “inactive” in each case. Moreover, the activation in experiment [2] is 1.3% (inactive). For the same molecule, the result in experiment [13] and in experiment [19] was inactive. Further, the max response in [5] is 7.46% (inactive).

With `[N-]=[N+]=CC(=O)OC[C@H](N)C(=O)O`, the Potency result in experiment [1] is “inactive”. Besides, the activation in [2] is -0.27% (inactive); in experiment [3], -0.449% (inactive). The max response in experiment [5] was 0.305% (inactive).

Turning to `NCCc1ccc(O)cc1`, the Potency result in experiment [1], in experiment [18] and in experiment [14] was “inactive” throughout. In addition, the activation was -2.23% (inactive) in experiment [2], -0.88% (inactive) in [3] and -0.313% (inactive) in experiment [4]. Moreover, the result in experiment [13] was inactive. Besides, the max response in experiment [5] is -1.42% (inactive).

As to `COP(=S)(OC)Oc1ccc(SC)c(C)c1`, the Potency result in experiment [1], in experiment [18] and in experiment [14] was “inactive” each time. Further, the activation is -1.52% (inactive) and -0.273% (inactive) in [2]; -0.287% (inactive) and 1.27% (inactive) in [3]. Further, the call in [13] and in [19] was inactive. Further, the max response in [5] was 6.43% (inactive) and 7.61% (inactive).

As for `COc1cc(OC)c(OC)cc1C=O`, the Potency result in experiment [1], in experiment [17], in [18] and in [14] was “inactive” throughout. For the same molecule, the activation in [2] was -3.74% (inactive); in [3], 2% (inactive). The molecule was classed as inactive in experiment [13]. The max response in experiment [5] was 0.405% (inactive).

For `CC(C)NC(C)C`, the Potency result in [1] and in experiment [14] was “inactive” each time. For the same molecule, the figures for the activation in [2], in experiment [3] and in experiment [4] were -4.28% (inactive), -1.54% (inactive) and -1.71% (inactive), respectively. For the same molecule, the outcome in experiment [13] was inactive. In addition, in experiment [5], the max response is 0.708% (inactive).

Consider `CC1(C)C(C=C(Cl)Cl)C1C(=O)OC(C#N)c1cccc(Oc2ccccc2)c1` (stereo not given), for which the figures for the activation in [2], in experiment [3] and in experiment [4] were -1.45% (inactive), 1.83% (inactive) and 3.99% (inactive), respectively. Also, the max response in experiment [5] is -4.65% (inactive).

Source of the values: PubChem BioAssay (NCATS).
